Laboratory results published in PubChem BioAssay (Tox21).
Inconclusive results are not listed. Activity calls are given as the source filed them. Unless noted, calls follow the shape of the full dose curve.

Columns and labels:
[1] = qHTS assay to identify small molecule agonists of the sonic hedgehog signaling (Shh) pathway (AID 1259368); conditions: NIH/3T3 Gli1-Luc reporter, luciferase, 24 h; series mostly up to 92.4 µM; also: nearly all actives have a fitted effect of over 15% in size; also: potency is read from the fitted curve at half-maximal effect;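 as to activity change: NIH/3T3-derived 3T3Gli1-Luc cells carrying a stable Gli1-driven firefly luciferase reporter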
Outline: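 Luminescent signal was taken as a measure of Gli1-controlled luciferase expression in stably transfected NIH/3T3-derived cells that had been treated for 24 hr with compounds delivered in DMSO.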

[2] = qHTS assay to identify small molecule antagonists of the sonic hedgehog signaling (Shh) pathway (AID 1259369); conditions: NIH/3T3 Gli1-Luc reporter, Shh antagonist, luminescence 24 h; series mostly up to 92.4 µM; also: nearly all actives have a fitted effect of over 45% in size; also: potency is read from the fitted curve at half-maximal effect
Outline: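 Screening used 3T3Gli1-Luc cells at 2,000 per well, compounds delivered in DMSO, and conditioned medium as agonist stimulus; plates incubated 24hr at 37 C and 5% CO2 before a 30min luciferase step.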

[3] = molecular target: Estrogen receptor beta (Homo sapiens) (UniProt Q92731); experiment: qHTS assay to identify small molecule agonists of the estrogen receptor beta (ER-beta) signaling pathway (AID 1259377; active = well fitted activation curve with a large enough effect in the signal ratio in the repeat runs, not every such curve was filed as active; the % refers to the signal ratio); conditions: ER-beta-UAS-bla HEK293T, beta-lactamase FRET ratio, 16 h; series mostly up to 92.4 µM
Outline: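 Read-out: beta-lactamase FRET fluorescence. Cell line: ER-beta-UAS-bla HEK293T in 2% charcoal-stripped FBS. Exposure: 16 hr at 37C. Substrate step: 2 h at room temperature.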

[4] = molecular target: Estrogen receptor beta (Homo sapiens) (UniProt Q92731); experiment: qHTS assay to identify small molecule antagonists of the estrogen receptor beta (ER-beta) signaling pathway (AID 1259378; active = well fitted inhibition curve with a large enough effect in the signal ratio in the repeat runs, not every such curve was filed as active; the % refers to the signal ratio; also: potency is read from the fitted curve at half-maximal effect); conditions: ER-beta-UAS-bla HEK293T, beta-lactamase FRET ratio, 16 h; series mostly up to 92.4 µM
Outline: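 Antagonist mode: compounds added to beta-lactamase reporter HEK293T ER-beta-UAS cells stimulated with E2 (1nM final), 16 hr at 37C. LiveBLAzer B/G FRET substrate, 2 hours room temperature, fluorescence read-out.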

[5] = qHTS assay to identify small molecule agonists of the androgen receptor (AR) signaling pathway in the presence of an antagonist - cell viability counter screen (AID 1259379; active = well fitted curve in the direction sought with a large enough effect in the repeat runs; an effect the other way counts as inactive or inconclusive; also: nearly all actives have a fitted effect of over 25% in size; also: potency is read from the fitted curve at half-maximal effect;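 as to activity change, negative = cytotoxicity: MDA-kb2 human breast cancer cells carrying an MMTV luciferase reporter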); conditions: MDA-kb2 viability, CellTiter-Fluor, 16 h; series mostly up to 92.4 µM
Outline: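 In MDA-kb2 cells (human breast carcinoma, MMTV-luciferase), compounds at 15 concentrations plus 3.0uM nilutamide; 16 hr, 37C, 0% CO2; CellTiter-Fluor fluorescence read for viability.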

[6] = qHTS assay to identify small molecule agonists of the estrogen receptor beta (ER-beta) signaling pathway - cell viability counter screen (AID 1259380; active = well fitted curve in the direction sought with a large enough effect in the repeat runs; an effect the other way counts as inactive or inconclusive; also: nearly all actives have a fitted effect of over 30% in size); conditions: ER-beta-bla HEK293T viability, CellTiter-Glo luminescence, 16 h; series mostly up to 92.4 µM
Outline: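 Viability of ER-beta-UAS-bla HEK293T cells was determined by CellTiter-Glo luminescence following 16 hr treatment with test compounds at 37C.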

[7] = qHTS assay to identify small molecule antagonists of the estrogen receptor beta (ER-beta) signaling pathway - cell viability counter screen (AID 1259382; active = well fitted curve in the direction sought with a large enough effect in the repeat runs; an effect the other way counts as inactive or inconclusive;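 also: HEK293T cells carrying ER-beta-UAS-bla reporter stimulated with estradiol; nearly all actives have a fitted effect of over 55% in size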); conditions: ER-beta-UAS-bla HEK293T viability, CellTiter-Glo luminescence, 16 h; series mostly up to 92.4 µM
Outline: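 Tox21 10K library tested in qHTS format on ER-beta-bla HEK293T cells stimulated with 1nM E2; 16 hr treatment at 37C. Same-well CellTiter-Glo luminescence served as the cell viability measure.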

[8] = qHTS assay to identify small molecule agonists or antagonists of the thyroid stimulating hormone receptor (TSHR) signaling pathway - wild type cell line counter screen (AID 1259384); conditions: HEK293 wild type, cAMP HTRF counter-screen, stronger effect = higher value; series mostly up to 92.4 µM
Outline: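 Counter screen in untransfected Hek293: compounds (15-point titration, triplicate) plus phosphodiesterase inhibitor Ro20-1724 added after 18 h plating; 30 min RT. Intracellular cAMP via competitive d2/cryptate immunoassay, 1 h incubation.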

[9] = molecular target: Estrogen receptor (Homo sapiens) (UniProt P03372); experiment: qHTS assay to identify small molecule agonists of the estrogen receptor alpha (ER-alpha) signaling pathway in the presence of an antagonist (AID 1259383); conditions: VM7Luc4E2 cells, ERE-luciferase, +ICI-182,780, 22 h; series mostly up to 92.4 µM; also: top concentration of the series differs between compounds; nearly all actives have a fitted effect of over 15% in size
Outline: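 In VM7Luc4E2 cells, 4,000 per well, compounds at 15 concentrations were co-incubated 22hr at 37C with 10.0nM final ICI-182,780. Luminescence from the stably transfected 4×ERE-luciferase reporter was recorded 30min after ONE-Glo addition.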

[10] = molecular target: Androgen receptor (Homo sapiens) (UniProt P10275); experiment: qHTS assay to identify small molecule agonists of the androgen receptor (AR) signaling pathway in the presence of an antagonist (AID 1259381); conditions: MDA-kb2 MMTV-luciferase, AR agonist + nilutamide, 16 h; series mostly up to 92.4 µM; also: nearly all actives have a fitted effect of over 15% in size
Outline: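 Here, 15-concentration compound series were pin-transferred onto MDA-kb2 MMTV-luciferase cells already dosed with nilutamide (3.0uM final). After 16hr at 37C, ONE-Glo was added and luminescence read 30min later at room temperature.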
% is scaled to controls: 0 for no effect and ±100 for the full control effect.

Sequence of Estrogen receptor (Homo sapiens) (P03372 whole entry, looked up): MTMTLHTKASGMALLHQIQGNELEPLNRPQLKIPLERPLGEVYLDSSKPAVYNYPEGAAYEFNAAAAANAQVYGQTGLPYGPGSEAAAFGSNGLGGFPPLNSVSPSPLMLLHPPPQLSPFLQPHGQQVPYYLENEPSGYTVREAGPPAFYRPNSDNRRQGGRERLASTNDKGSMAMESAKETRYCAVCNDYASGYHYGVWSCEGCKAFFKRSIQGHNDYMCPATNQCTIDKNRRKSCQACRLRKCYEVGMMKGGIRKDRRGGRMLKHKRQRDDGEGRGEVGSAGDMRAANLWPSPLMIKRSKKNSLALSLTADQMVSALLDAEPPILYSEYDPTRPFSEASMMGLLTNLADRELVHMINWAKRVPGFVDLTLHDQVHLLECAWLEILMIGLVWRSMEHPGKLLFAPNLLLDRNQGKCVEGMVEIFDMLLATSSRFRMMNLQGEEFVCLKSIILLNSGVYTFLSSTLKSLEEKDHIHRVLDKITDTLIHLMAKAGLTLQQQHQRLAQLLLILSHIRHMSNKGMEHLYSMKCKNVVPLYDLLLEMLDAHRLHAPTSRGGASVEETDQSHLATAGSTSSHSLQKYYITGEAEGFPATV
Sequence of Estrogen receptor beta (Homo sapiens) (Q92731 whole entry, looked up): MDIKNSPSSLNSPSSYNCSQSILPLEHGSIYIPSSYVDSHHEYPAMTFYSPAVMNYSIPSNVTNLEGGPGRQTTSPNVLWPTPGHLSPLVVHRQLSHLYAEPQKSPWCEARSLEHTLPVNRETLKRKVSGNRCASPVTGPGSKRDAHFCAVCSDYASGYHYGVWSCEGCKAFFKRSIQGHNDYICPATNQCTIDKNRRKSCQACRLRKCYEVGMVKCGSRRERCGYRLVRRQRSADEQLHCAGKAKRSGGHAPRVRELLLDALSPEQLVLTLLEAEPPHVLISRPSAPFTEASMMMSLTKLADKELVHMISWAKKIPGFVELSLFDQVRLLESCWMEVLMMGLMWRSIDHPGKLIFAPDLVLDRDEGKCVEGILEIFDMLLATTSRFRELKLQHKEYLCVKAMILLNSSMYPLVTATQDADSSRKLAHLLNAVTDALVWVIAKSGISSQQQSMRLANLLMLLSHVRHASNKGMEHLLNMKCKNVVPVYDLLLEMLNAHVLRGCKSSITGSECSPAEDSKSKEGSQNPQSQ
Sequence of Androgen receptor (Homo sapiens) (P10275 whole entry, looked up): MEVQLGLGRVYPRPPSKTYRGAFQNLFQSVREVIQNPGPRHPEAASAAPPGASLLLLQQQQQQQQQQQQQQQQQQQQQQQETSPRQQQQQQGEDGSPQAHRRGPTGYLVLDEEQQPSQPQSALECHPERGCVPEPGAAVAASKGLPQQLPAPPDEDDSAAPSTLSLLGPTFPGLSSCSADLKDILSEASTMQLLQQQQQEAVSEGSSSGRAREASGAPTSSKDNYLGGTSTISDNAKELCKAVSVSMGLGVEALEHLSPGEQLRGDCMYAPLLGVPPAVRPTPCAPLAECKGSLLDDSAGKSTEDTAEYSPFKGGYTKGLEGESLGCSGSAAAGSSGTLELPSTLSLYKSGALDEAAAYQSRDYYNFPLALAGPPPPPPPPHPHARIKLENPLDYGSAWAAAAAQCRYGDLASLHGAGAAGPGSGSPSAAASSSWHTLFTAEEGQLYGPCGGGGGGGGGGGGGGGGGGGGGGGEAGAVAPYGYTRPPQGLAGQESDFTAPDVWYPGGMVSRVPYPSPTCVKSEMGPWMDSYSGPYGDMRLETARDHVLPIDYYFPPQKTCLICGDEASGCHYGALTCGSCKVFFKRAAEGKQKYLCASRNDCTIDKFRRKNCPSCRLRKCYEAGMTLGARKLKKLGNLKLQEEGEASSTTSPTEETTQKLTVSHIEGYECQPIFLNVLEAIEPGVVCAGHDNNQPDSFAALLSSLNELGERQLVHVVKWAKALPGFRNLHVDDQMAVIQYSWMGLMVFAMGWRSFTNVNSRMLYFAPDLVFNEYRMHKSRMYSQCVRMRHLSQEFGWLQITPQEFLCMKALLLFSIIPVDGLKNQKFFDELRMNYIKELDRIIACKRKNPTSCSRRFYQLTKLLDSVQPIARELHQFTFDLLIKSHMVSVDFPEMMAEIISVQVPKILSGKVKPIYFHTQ

CC(C)CCCCCCCOC(=O)c1ccc(C(=O)OCCCCCCCC(C)C)c(C(=O)OCCCCCCCC(C)C)c1
inactive: Potency [1] | Potency [3] | Potency [4] | Potency [5] | Potency [6] | Potency [7] | outcome [8]
active: Potency [2] 4.78 µM

Cc1cccc(C)c1NC(=O)CN1CCCC1
inactive: Potency [1] | Potency [2] | Potency [3] | Potency [4] | Potency [5] | Potency [6] | Potency [7] | outcome [8]

C1CCN(CN2CCCCC2)CC1
inactive: Potency [1] | Potency [2] | Potency [3] | Potency [4] | Potency [5] | Potency [6] | Potency [7] | Potency [9] | outcome [8]

Nc1ccc(F)cc1F
inactive: Potency [1] | Potency [2] | Potency [3] | Potency [4] | Potency [5] | Potency [6] | Potency [10] | Potency [7] | outcome [8]

CCOC(C)OCC
inactive: Potency [1] | Potency [2] | Potency [3] | Potency [4] | Potency [5] | Potency [6] | Potency [7]

O=C(Nc1ccccc1)c1cc([N+](=O)[O-])ccc1Cl
active: Potency [2] 21.7 µM | Potency [4] 48.6 µM
inactive: Potency [1] | Potency [3] | Potency [5] | Potency [6] | Potency [10] | Potency [7] | Potency [9] | outcome [8]

CC(=O)c1cccnc1
inactive: Potency [1] | Potency [2] | Potency [3] | Potency [4] | Potency [5] | Potency [6] | Potency [7] | Potency [9]

C=Cc1ccc(C=C)cc1
inactive: Potency [1] | Potency [2] | Potency [3] | Potency [4] | Potency [5] | Potency [6] | Potency [7] | outcome [8]

FC(F)(Cl)C(F)(Cl)Cl
inactive: Potency [1] | Potency [2] | Potency [3] | Potency [4] | Potency [5] | Potency [6] | Potency [10] | Potency [7] | Potency [9] | outcome [8]

N#C[C@@H]1CC(F)(F)CN1C(=O)CNC1CC2CCC(C1)N2c1ncccn1 (stereo partly drawn)
inactive: Potency [1] | Potency [2] | Potency [3] | Potency [4] | Potency [5] | Potency [6] | Potency [10]

NC(=O)c1ccccc1
inactive: Potency [1] | Potency [2] | Potency [3] | Potency [4] | Potency [5] | Potency [6] | Potency [10] | Potency [7] | Potency [9] | outcome [8]

Cc1nc(C)c(C)nc1C
inactive: Potency [1] | Potency [2] | Potency [3] | Potency [4] | Potency [5] | Potency [6] | Potency [10] | Potency [7] | Potency [9] | outcome [8]

CCCCOC(=O)C(C)Oc1ccc(Oc2ccc(C(F)(F)F)cn2)cc1 (stereo not drawn)
inactive: Potency [1] | Potency [2] | Potency [3] | Potency [4] | Potency [5] | Potency [6] | Potency [7] | Potency [9] | outcome [8]

CC(=O)Nc1ccccc1O
inactive: Potency [1] | Potency [2] | Potency [3] | Potency [4] | Potency [5] | Potency [6] | Potency [7] | outcome [8]

C/C=C1\[C@H]2C=C(C)C[C@]1(N)c1ccc(=O)[nH]c1C2
inactive: Potency [1] | Potency [2] | Potency [3] | Potency [4] | Potency [5] | Potency [6] | outcome [8]

Clc1nc2ccccc2nc1Cl
active: Potency [5] 24.6 µM
inactive: Potency [1] | Potency [2] | Potency [3] | Potency [4] | Potency [6] | Potency [7] | outcome [8]

Cc1c(-c2cccnc2)c2ccccc2n1CCCCC(=O)O
inactive: Potency [1] | Potency [2] | Potency [3] | Potency [4] | Potency [5] | Potency [6] | outcome [8]

C[Si](C)(C)O[Si](C)(C)O[Si](C)(C)C
inactive: Potency [1] | Potency [2] | Potency [3] | Potency [4] | Potency [5] | Potency [7] | outcome [8]

O=C(O)c1ccc2c(c1)nc(C(=O)NC1CCN(C3CC3)CC1)n2Cc1cc(-c2ccc(Cl)s2)on1
inactive: activity change [1] -5.1% [at 18.9 µM, stronger effect = higher value] | activity change, negative = inhibition [2] -2.6% [at 19 µM] | activation [3] -4.72% [at 19 µM] | activity, negative = inhibition [4] 18.6% [at 19 µM] | activity change, negative = cytotoxicity [5] 2.61% [at 19 µM] | activity change, negative = cytotoxicity [7] -12.8% [at 19 µM] | activation [9] 1.43% [at 19 µM] | cAMP activity change [8] 1.96% [at 18.9 µM]

CC(C)(C)NCC(O)COc1ccc(NC(=O)NC2CCCCC2)cc1 (stereo not drawn)
inactive: Potency [1] | Potency [2] | Potency [3] | Potency [4] | Potency [5] | Potency [6] | Potency [9] | outcome [8]

CC(C)(C)c1ccc(CCC=O)cc1
inactive: Potency [1] | Potency [2] | Potency [3] | Potency [4] | Potency [5] | Potency [7] | Potency [9] | outcome [8]

COc1ccc(CN(CCN(C)C)c2ncccn2)cc1
inactive: Potency [1] | Potency [2] | Potency [3] | Potency [4] | Potency [5] | Potency [6] | Potency [7] | outcome [8]

O=C1c2ccccc2C(=O)C1c1ccc2ccccc2n1
active: Potency [1] 0.121 µM
inactive: Potency [2] | Potency [3] | Potency [5] | Potency [6] | Potency [7] | outcome [8]

C[C@H](CN1CCCC1)C(=O)c1ccc(C(F)(F)F)cc1
inactive: Potency [1] | Potency [2] | Potency [3] | Potency [4] | Potency [5] | Potency [7] | outcome [8]

CC1(C)C(=O)NC(=O)N1CO
inactive: Potency [1] | Potency [2] | Potency [3] | Potency [4] | Potency [5] | Potency [7] | Potency [9] | outcome [8]

CCOC(=O)CC(O)(CC(=O)OCC)C(=O)OCC
active: Potency [2] 68.6 µM
inactive: Potency [1] | Potency [3] | Potency [4] | Potency [5] | Potency [6] | Potency [9] | outcome [8]

CCCN(C1CCN(C(=O)C2CCNCC2)CC1)[C@@H]1CCc2ccc(OC)cc2C1
active: Potency [2] 4.33 µM
inactive: Potency [1] | Potency [3] | Potency [4] | Potency [10] | outcome [8]
